Screens as filed in PubChem.
KB-3-1 tox – kills parental KB-3-1 adenocarcinoma cells | Potency, µM (series often up to 46.1 µM), most hits filed as cytotoxic | AID 1347075 | hit rate 1.4% among 400,000 | KB-3-1 viability, CellTiter-Glo ATP luminescence, 72 h; further: nearly all actives have a fitted effect of over 60% in size
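Parental KB-3-1 viability, qHTS format: 72 h compound exposure, 37 °C; CellTiter-Glo; media-only wells and DMSO plates as controls; concentration-effect fits on corrected data.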
KB-V1 cytotox – kills drug-selected multidrug resistant KB-V1 cells; hit rate 3.4% among 400,000; KB-V1 MDR cells viability, CellTiter-Glo, 72 h; Potency, µM (top dose mostly 46.1 µM), actives largely listed as cytotoxic; further: nearly all actives have a fitted effect of over 60% in size
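qHTS viability screen in drug-selected KB-V1 MDR cells: 72 h compound treatment at 37 degrees C, ATP luminescence end point.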
IL1B secr inh – inflammasome signaling inhibition, IL-1 beta readout. THP-1 LPS/ATP IL-1B secretion, AlphaLISA, 16 h; hits give low values. activity change, % at 57.5 µM. hit rate 4.7% among 360,000. AID 743279; in the data active means activity change below about -50%; inconclusive means mostly about -30% to -49%
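Secreted IL-1B measured by AlphaLISA bead assay after 16 h compound exposure of THP-1 cells; compounds (final up to 57.5 uM) added 1 h before LPS (250 ng/mL) and ATP (1.25 mM) stimulation; lower signal means less secretion.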
HT1080 IDH1KD tx – kills HT-1080 cells with IDH1 knockdown | HT-1080 IDH1 knockdown viability, ATP luminescence, 48 h | Potency, µM (doses to about 46.1 µM), actives largely listed as cytotoxic | hit rate 2% among 360,000 | AID 686971
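In this qHTS, HT-1080 cells depleted of IDH1 are exposed for 48 h at 37 °C to compound titrations. Toxicity is scored from CellTiter-Glo luminescence, with DMSO as full viability and medium alone as none.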
HT1080NT lethal – kills 2HG-producing HT-1080-NT fibrosarcoma cells; hit rate 1.6% among 360,000; HT-1080-NT fibrosarcoma viability, CellTiter-Glo ATP luminescence, 48 h; Potency, µM (doses to about 46.1 µM), hits mostly cytotoxic;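 further: NT is the 2HG producing partner of a matched IDH1 knockdown line; nearly all actives have a fitted effect of over 55% in size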
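Fibrosarcoma NT cells, 750 per well in 5% FBS RPMI, were exposed to compound for 48 hours. Viability: CellTiter-Glo luminescence.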
Hits are given with their value; n = inactive; u = inconclusive; x = no result shown; [ ] = remark or other dose. Rows were chosen to be rich in hits. Some 8.8% of all compounds tested hit in one or more screens of this group. Unless noted, the call rests on the fitted dose curve; in most records, active means well fitted curve in the direction sought with a large enough effect; inconclusive means small, poorly fitted or top-dose-only effect, or another doubt; inactive means no such curve, though single readings can be large; an effect the other way counts as inactive or inconclusive.

SMILES	KB-3-1 tox	KB-V1 cytotox	IL1B secr inh	HT1080 IDH1KD tx	HT1080NT lethal
CCO[C@H]1OC(C(=O)NCc2nc3ccccc3[nH]2)=C[C@@H](C2CC2)[C@@H]1CCCO	n	n	n	2.06µM	u
O=C(Nc1ccc(F)cc1)N1CCC(c2nc3c(nnn3Cc3ccccc3Cl)c(=O)[nH]2)CC1	n	n	-73.8	n	n
C=CCOc1ccc(C=CC(=O)c2c(O)c(OC)c(OC)c(OC)c2OC)cc1	u	5.8µM	-102.2	n	n
COc1ccc(OC)c(CN2C(=O)CSCC2(C)C(=O)Nc2c(C)cccc2C)c1 (stereo not given)	n	n	-66.5	n	n
CCCCn1c(N)c(S(=O)(=O)c2ccc(C)cc2)c2nc3ccccc3nc21	u	u	-81	u	u
Cc1ccc(C)c(Oc2ncnc(N)c2[N+](=O)[O-])c1	n	n	n	n	n
Cc1cccc(C2C=C(c3ccc(C)c(C)c3)Nc3nnnn32)c1 (stereo not given)	21µM	u	x	x	x
COc1ccc(OC)c(NC(=O)Cc2coc3cc(C)cc(C)c23)c1	n	16.4µM	n	n	n
Cn1cc(C2CC(c3ccccc3)=NN2C(=O)c2ccccc2)c2ccccc21 (stereo not given)	u	21µM	n	u	n
CC(O)(c1cccnc1)c1nc(-c2cccc(F)c2)cs1 (stereo not given)	n	n	n	n	n
CC(=O)c1ccc(O)c(CC=C(C)C)c1O	n	n	n	n	n
COc1ccc(Oc2c(C=O)c3ccccc3n2C)cc1	n	n	u	n	n
Cc1csc2c(N3CCN(C(=O)Nc4ccc(OC(F)(F)F)cc4)CC3)ncnc12	n	n	-70	u	u
COc1ccc(OC)c(-c2nnc3n2N=C(c2ccc(OC)c(OC4CCCC4)c2)CS3)c1	0.92µM	4.61µM	x	x	x
COc1ccccc1N=NNc1ccc(S(=O)(=O)NC(C)=O)cc1	n	n	n	n	u
COc1ccc2nc3n(c(=O)c2c1)-c1ccc(Cl)cc1C(=O)NC3Cc1ccc(O)cc1 (stereo not given)	n	u	n	n	n
CC(C)(C)n1ncc2c(=O)n(CC(=O)c3ccccc3)cnc21	n	14.6µM	n	n	n
O=C(NCc1ccco1)c1ccc(COc2cccc3ccccc23)cc1	n	21µM	-60	n	n
Cc1ccc(C2CN(C)C3(C(=O)Nc4ccccc43)C23COc2ccccc2C3=O)cc1 (stereo not given)	u	21µM	n	n	n
Cc1ccc(C2CCN(C(=O)Nc3ccc(F)cc3)C2)cc1 (stereo not given)	n	n	-67.6	n	n
Cc1cccc(C)c1NC(=O)Cn1c(=O)cc(C)c2c(C)nn(-c3cccc(Cl)c3C)c21	n	n	x	x	x
CC1CC(C)(C)NC(=S)N1CCC(=O)Nc1ccc2c(c1)OCCO2 (stereo not given)	23µM	u	n	u	u
COc1ccc2oc3cc(C)[n+]([O-])c(-c4ccc(Cl)cc4)c3c2c1	u	u	n	n	n
CCC1(C)Cc2ccccc2-c2nc(-c3ccccc3)oc(=O)c21 (stereo not given)	u	16µM	n	n	n
CCc1cc(C(=O)NC2CCCN(Cc3ccccc3F)C2)n(C)n1 (stereo not given)	n	u	n	n	n
SMILES	KB-3-1 tox	KB-V1 cytotox	IL1B secr inh	HT1080 IDH1KD tx	HT1080NT lethal
C#Cc1ccc(NC(=O)C2(C)CCN2C(=O)c2cc(C)n(C)n2)cc1 (stereo not given)	n	n	n	n	n
Cc1ccc(NC(=O)N2CCCN(Cc3ccc(F)cc3)C2)cc1C	u	u	n	16µM	15µM
CC(=O)N1N=C(c2ccc(Br)cc2)CC1c1cn(C)c2ccccc12 (stereo not given)	n	u	n	n	n
CCN(CC)c1ccc(NC(=O)c2cnc3ccccn3c2=O)c(C)c1	n	3.7µM	n	n	n
COc1ccccc1C(=O)Nc1ccc(C(=O)OCc2cc(=O)n3nc(C4CC4)sc3n2)cc1	n	n	x	x	x
COc1cc2cc3c(N)c(C(=O)NCc4ccco4)sc3nc2cc1OC	n	u	-57.5	n[9.24 µM]	n
Cc1ccc(S(=O)(=O)N(C)C[C@@H]2Oc3ccc(NC(=O)CCC(F)(F)F)cc3CC(=O)N([C@@H](C)CO)C[C@@H]2C)cc1	u	n	n	4.61µM	2.06µM
O=C(Nc1ccccc1)c1nnsc1S(=O)c1ccc(Cl)cc1 (stereo not given)	u	n	-107	n[9.24 µM]	u
CSc1nc(NCc2ccco2)c2ccccc2n1	u	11.6µM	n	u	n
Cc1cc(C)c2c(=O)cc(C(=O)Nc3ccccc3C(F)(F)F)oc2c1	n	n	x	x	x
N/C(CCS(=O)(=O)c1ccc(Cl)cc1)=N\OC(=O)c1ccccc1Cl	n	n	-51	u	u
CCOC(=O)CCCCC(=O)c1[nH]c(=O)[nH]c1CSCCO	n	n	-84	u	n
Cc1ccc2c(C(=O)CN3CCSCC3)c(C)[nH]c2c1	n	n	n	n	n
CN(Cc1c(F)cccc1Cl)c1nnnn1-c1ccccc1	n	20.6µM	n	n	n
O=C(/C=C/c1ccc(Cl)c([N+](=O)[O-])c1)Nc1ccc(N2CCCC2)c(Cl)c1	n	n	n	13µM	u
Cn1ncc(Cl)c(Oc2ccc(Cl)cc2)c1=O	n	n	-90	n	n
CCN(CC(=O)Nc1ccc(OC)cc1)C(=O)c1ccc2[nH]c3c(c2c1)CC(C)CC3 (stereo not given)	u	u	u	n	n
Cc1nc(N2CCC(C)CC2)c2c(C)c(C(=O)Nc3ccc4c(c3)OCCO4)sc2n1	n	n	u	n	n
COc1ccc(OC)c(C2Nc3ccccc3NC3=C2C(=O)CC(C)(C)C3)c1 (stereo not given)	n	n	n	n	n
Cc1ccc(C(=O)C(C(=O)/C=C/c2ccccc2)=C2SCCCS2)cc1	8.2µM	n	-111.4	10.3µM	11.6µM
N#CC1=C(N)Oc2c(ccc3ccccc23)C1c1ccsc1 (stereo not given)	6.5µM	u	n	5.8µM	13µM
COc1ccc(CCNC(=O)Cn2nnc(C(=O)Nc3cc(C)ccc3C)c2N)cc1OC	n	n	n	n	n
O=C(CN1CCCc2ccccc21)NCCc1ccc(Cl)cc1	n	u	n	n	n
c1cc2c3c(cccc3c1)C(N1CCOCC1)=N2	n	u	x	n	n
CC(=O)Nc1cccc(/C(C)=N/NC(=O)c2cccc(S(=O)(=O)N3CCCC3)c2)c1	n	n	n	n	n
SMILES	KB-3-1 tox	KB-V1 cytotox	IL1B secr inh	HT1080 IDH1KD tx	HT1080NT lethal
Cc1nnc(NC(=O)CCn2c(=O)oc3ccccc32)s1	n	n	n	n	n
CC1(C)CC(NC(=O)c2sc3cc(Cl)ccc3c2Cl)CC(C)(C)N1	u	18.4µM	-73.1	11.6µM	14.6µM
O=C(c1cc(S(=O)(=O)N2CCOCC2)ccc1F)N1CCc2ccccc21	u	n	n	n	n
COc1cccc(C(C)(O)c2nc(-c3cccc(C(F)(F)F)c3)cs2)c1 (stereo not given)	n	n	n	u	18µM
COc1cccc(CN2CCN(C(=O)c3cccc4ccccc34)CC2)c1OC	n	n	-77	n	n
Cc1cc(NS(=O)(=O)c2ccc(Nc3nc(-c4ccc(C)c(C)c4)cs3)cc2)no1	n	n	-56	n	n
CC(C)[C@H](NC(=O)[C@@H]1CSC2c3ccccc3C(=O)N21)C(=O)NCc1ccncc1 (stereo not given in full)	n	n	n	n	n
O=C(NCCCc1ccccc1)c1ccc(CS(=O)Cc2ccc(Cl)cc2)o1 (stereo not given)	n	n	n	n	n
COc1cc(OC)cc(C(=O)N[C@H](C(=O)NC2=NCCS2)C(C)C)c1	n	12µM	n	n	n
